Reference: PubChem BioAssay (Tox21)
Inconclusive results are not listed. A number with no mark means an inactive call. Activity calls are given as the source filed them. Calls come from the whole dose curve.

Test: qHTS assay for small molecule disruptors of the mitochondrial membrane potential - cell viability (AID 720634);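 note: human HepG2 liver cancer cells; nearly all actives have a fitted effect of over 20% in size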
Conditions: HepG2 viability, ATP luminescence (CellTiter-Glo), 1 h; series mostly up to 83.2 µM; activity change, negative = cytotoxicity: at the top concentration
Text: U.S. Tox21 Program National Center for Advancing Translational Sciences [NCATS] NIH Chemical Genomics Center [NCGC] U.S. Environmental Protection Agency [EPA] National Institutes of Environmental Health Sciences [NIEHS] National Toxicology Program [NTP] U.S. Food and Drug Administration [FDA] Tox21 Assay Overview: Mitochondrial membrane potential (MMP), one of the parameters for mitochondrial function, is generated by mitochondrial electron transport chain that creates an electrochemical gradient by a series of redox reactions. This gradient drives the synthesis of ATP, a crucial molecule for various cellular processes. Measuring MMP in living cells is commonly used to assess the effect of chemicals on mitochondrial function; decreases in MMP can be detected using lipophilic cationic fluorescent dyes. […] The dye accumulates in the mitochondria of healthy cells as aggregates, with red fluorescence. The mitochondrial potential decreases and the dye could not accumulate in the mitochondria and remains in the cytoplasm in monomers, with green fluorescence. In addition to the mitochondrial potential assay, these cells were also used to test the cytotoxicity by determining the cell viability in the culture based on the quantitation of ATP present. The cytotoxicity was measured in the same assay well of MMP assay.
Tox21 Assay Protocol Summary: 2,000 HepG2 cells in 5 uL/well were dispensed into black, clear-bottom 1536-well plates using a Multidrop Combi (Thermo Scientific) dispenser. The assay plates were incubated for an overnight at 37 C to allow cells to attach to the wells, followed by the transfer of 23 nL compound or DMSO vehicle by a pin tool (Kalypsys). The plates were incubated for 1 hr at 37 C and 5% CO2, followed by the addition of 5 uL of 2X m-MPI dye into each well using Flying Reagent Dispenser (Aurora Discovery) and then CellTiter-Glo reagent was added at 4 uL/well and incubated 30 min at room temperature. Then luminescence intensity was quantified on a ViewLux CCD-based plate reader.
% is set by controls: 0 for no effect and ±100 for the full control effect.

SMILES | activity change, negative = cytotoxicity | Potency
CCC(C(=O)OCCOCCN(CC)CC)c1ccccc1 (stereo not given) | -4.07% | –
CN1CCN(c2c(F)cc3c(=O)c(C(=O)O)cn4c3c2OCN4C)CC1 | 14.1% | –
c1cnc2c(n1)CCCC2 | -0.799% | –
NC(=O)N(O)[C@@H]1COc2cc(OCc3ccccc3)ccc21 | -12% | –
C(=C\c1ccccc1)/CN1CCN(C(c2ccccc2)c2ccccc2)CC1 | -7.25% [at 39.1 µM] | –
Nc1ccc(S(=O)(=O)O)cc1 | 4.02% [at 95.3 µM] | –
CCOC(=O)CC(=O)C(=O)OCC | 14.7% | –
Cc1ccnc2ccccc12 | -10.6% | –
CC1CC(O)CC(C)(C)C1 (stereo not given) | – | inactive
CCN(CC)CCNC(=O)c1ccc(NC(C)=O)cc1 | -2.63% | –
c1ccc(COCc2ccccc2)cc1 | -11.9% [at 95.3 µM] | –
CC(C)OCC1CO1 (stereo not given) | -7.63% | –
O=C(C(=O)c1ccccc1)c1ccccc1 | -12.5% | –
C[C@]12CCC(=O)C=C1C=C[C@@H]1[C@@H]2CC[C@@]2(C)[C@H]1CC[C@@]21CCC(=O)O1 | -19.2% | –
CCOC(=O)[C@@H](C)Oc1ccc(Oc2nc3ccc(Cl)cc3o2)cc1 | -4.3% | –
CCCOC(=O)c1ccc(N)cc1 | 5.74% | –
COC(OC)(C(=O)c1ccccc1)c1ccccc1 | -10.9% | –
CCn1cc(C(=O)O)c(=O)c2cc(F)c(N3CCNCC3)nc21 | -8.21% [at 39.1 µM] | –
CC(CCc1ccc2c(c1)OCO2)NN (stereo not given) | 8.3% | –
Cc1nc2ccccc2s1 | 6.78% [at 95.3 µM] | –

SMILES | activity change, negative = cytotoxicity | Potency
O=C(O)c1cccnc1C(=O)O | 6.92% | –
CC(=O)OCC(=O)[C@@]12OC(C)(C)O[C@@H]1C[C@H]1[C@@H]3C[C@H](F)C4=CC(=O)C=C[C@]4(C)[C@@]3(F)[C@@H](O)C[C@@]12C | 8.01% [at 39.1 µM] | –
O=C(O)c1cccc(O)c1 | 11.4% [at 95.3 µM] | –
CCCCCCCCCCOS(=O)(=O)O | 20.1% | –
CN(C(=O)C(Cl)Cl)c1ccc(OC(=O)c2ccco2)cc1 | 7.11% | –
O=C(CCCCCCCCC#CI)Oc1ccccc1 | 3.08% | –
C1COCO1 | 6.93% | –
C/C=C/C=C/CCCCCCCO | -17.8% | –
CN1CCN(CCCN2c3ccccc3Sc3ccc(S(=O)(=O)N(C)C)cc32)CC1 | -3.95% [at 39.1 µM] | –
CC1CC(=O)NN=C1c1ccc(NCC(C)(C)NCC(O)COc2cc(Cl)ccc2C#N)cc1 (stereo not given) | -6.11% | –
CC(C)CCCC(=O)O | 4.16% | –
C=CCCCCCCCCCCCCCCCC | 11.3% [at 8.08 µM] | –
CCCCN(CCCC)CCCOC(=O)c1ccc(N)cc1 | 13.3% [at 39.1 µM] | –
COC(=O)[C@@H]1CC2=CC(=O)CC[C@]2(C)[C@@]23O[C@@H]2C[C@@]2(C)[C@@H](CC[C@@]24CCC(=O)O4)[C@H]13 | 9.69% | –
Cc1nc2ccccn2c(=O)c1CCN1CCC(C(=O)c2ccc(F)cc2)CC1 | -1.89% | –
Brc1cc(-c2ccc(Br)c(Br)c2Br)cc(Br)c1Br | -10.4% | –
CC1(C)C(=O)N(Br)C(=O)N1Cl | 18.5% | –
CCC(C(=O)OCCN(CC)CC)c1ccccc1 (stereo not given) | -0.85% | –
CCCCOC(=O)CCS | 7.84% | –
COc1ccc(CCC(=O)c2c(O)cc(O[C@@H]3O[C@H](CO)[C@@H](O)[C@H](O)[C@H]3O[C@@H]3O[C@@H](C)[C@H](O)[C@@H](O)[C@H]3O)cc2O)cc1O | 6.4% | –
